Values joined by “and” are separate entries in the source; they are usually repeats but may differ in a detail not shown here. Identical values can stand only once. Counter-ions that a name gives are not always drawn. About 620 (11%) of roughly 5,800 compounds showed activity. Shown is part of a subset that was picked to be rich in actives. Values without a mark were called inactive.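 The calls were made as follows: active = score above a cut-off or among the top three wells of a plate; in these data no inactive exceeds 0.85.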

From the supplement of paper PMC9135407 come the findings set out here.

This assay concerns primary human hepatic stellate cells (donor 1). The assay can be described thus: scaled lipid accumulation score (0 = DMSO-like, 1 = nortriptyline-like); higher = stronger HSC inactivation (lipid re-accumulation), active = hit call of the paper. Conditions: 48 h.
Where [1] appears, read: library stock concentration: 80 uM.
Where [2] appears, read: library stock concentration: 400 uM.
Setting [3] is: library stock concentration: 2 mM.
The mark [4] stands for this setting: library stock concentration: 10 mM.
Where [5] appears, read: library stock concentration: 3.33 mM.
The mark [6] stands for this setting: library stock concentration: 1 mM.

Regarding `COc1cc(O)c2c(c1)/C=C/C[C@H](O)[C@H](O)C(=O)/C=C\C[C@H](C)OC2=O` [5z-7-oxozeaenol], the “scaled lipid accumulation score” value reads like this: under setting [1], not above -0.016; under setting [2], not above -0.016; under setting [3], not above -0.016; under setting [4], 0.613.

Regarding `CN1C(CCl)Nc2cc(Cl)c(S(N)(=O)=O)cc2S1(=O)=O` (stereo unspecified), the “scaled lipid accumulation score” value under setting [4] was 0.013. For `CN1C(CCl)Nc2cc(Cl)c(S(N)(=O)=O)cc2S1(=O)=O` (stereo unspecified) [Methyclothiazide], the “scaled lipid accumulation score” value under setting [5] was not above 0 and the “scaled lipid accumulation score” value under setting [4] is not above -0.001. As for `COC(=O)CCC[C@H](O)[C@H](O)CO` [5(S),6(R)-7-trihydroxymethyl Heptanoate], the “scaled lipid accumulation score” value under setting [6] was not above 0.

For the compound `NC[C@@H]1CC[C@@H](N)[C@@H](O[C@H]2[C@H](O)[C@@H](O[C@H]3O[C@H](CO)[C@@H](O)[C@H](N)[C@H]3O)[C@H](N)C[C@@H]2N)O1` [Dibekacin], the “scaled lipid accumulation score” value under setting [4] was 0.108. `CC(C)(C)NCC(O)c1ccc(O)c(CO)c1` (stereo unspecified) [Salbutamol]: the “scaled lipid accumulation score” value is not above 0. Consider `CC(CCc1ccccc1)NCC(O)c1ccc(O)c(C(N)=O)c1` (stereo unspecified) [Labetalol HCl], for which the “scaled lipid accumulation score” value runs as follows: under setting [5], not above 0; under setting [4], 0.464. As for `O=C(O)c1ccc2ccccc2c1O.OCc1cc(C(O)CNCCCCCCOCCCCc2ccccc2)ccc1O` (stereo unspecified) [Salmeterol xinafoate], the “scaled lipid accumulation score” value under setting [4] was 0.978 (active). The same measure, in the same setting: the same measure for `OCc1cc(C(O)CNCCCCCCOCCCCc2ccccc2)ccc1O` (stereo unspecified) [Salmeterol] [listing 1 of 2 here]: 1.08 (active). Take `CC(CCc1ccccc1)NCC(O)c1ccc(O)c(C(N)=O)c1` (stereo unspecified) [Labetalol hydrochloride]: the “scaled lipid accumulation score” value is 0.321. The “scaled lipid accumulation score” value under setting [4] is 0.546 and 0.164.

For the compound `CC(CCc1ccccc1)NCC(O)c1ccc(O)c(C(N)=O)c1` (stereo unspecified), the “scaled lipid accumulation score” value under setting [4] was 0.089. With `CC(C)(C)NCC(O)c1ccc(O)c(CO)c1` (stereo unspecified) [Albuterol hemisulfate], the “scaled lipid accumulation score” value under setting [4] was not above 0.

With `CC(C)(C)NC[C@H](O)c1ccc(O)c(CO)c1`, the “scaled lipid accumulation score” value under setting [4] is not above 0.

In the case of `OCc1cc(C(O)CNCCCCCCOCCCCc2ccccc2)ccc1O` (stereo unspecified) [Salmeterol] [listing 2 of 2 here], the “scaled lipid accumulation score” value was 0.275. Besides, the “scaled lipid accumulation score” value (library stock concentration: 4.8 mM) is 0.553. For the same compound, under setting [4], the “scaled lipid accumulation score” value is 0.62. As for `CC(C)(C)NCC(O)c1ccc(O)c(CO)c1` (stereo unspecified), the “scaled lipid accumulation score” value under setting [4] is 0.076. Consider `O=C(CCCC[C@@H]1SC[C@@H]2NC(=O)N[C@@H]21)NCCCC[C@H](NC(=O)CCN1C(=O)C=CC1=O)C(=O)O` [3-(N-Maleimidopropionyl)-biocytin], for which the “scaled lipid accumulation score” value under setting [6] was not above 0. For `Cc1c(C(=O)Nc2ccc(N3CCC(N4CCOCC4)CC3)c(C#N)c2)cnn1-c1ccc(Cl)cc1`, the “scaled lipid accumulation score” value under setting [5] was 0.756 and the “scaled lipid accumulation score” value under setting [4] is 0.699.

`C[N+]1(C)[C@@H]2C[C@@H](OC(=O)C(O)(c3cccs3)c3cccs3)C[C@H]1[C@@H]1O[C@@H]12` [Tiotropium Bromide hydrate]: the “scaled lipid accumulation score” value under setting [5] was not above 0 and the “scaled lipid accumulation score” value under setting [4] was not above 0. Regarding `CCCCC[C@H]1C=C[C@@H]2[C@@H](CC=CCCCC(=O)O1)[C@@H](O)C[C@H]2O` [Prostaglandin F2.alpha. 1,15-lactone], the “scaled lipid accumulation score” value under setting [6] was not above 0. Same read-out and setting: the same measure for `CCCCC/C=C/C=C1/C=CC(=O)[C@@H]1CCCCCCC(=O)O` [15-deoxy-.DELTA.12,14-Prostaglandin A1]: not above 0. As for `CC(C)C[C@H](NC(=O)CNC(=O)c1cc(Cl)ccc1Cl)B1OC(=O)CC(CC(=O)O)(C(=O)O)O1` (stereo partly specified), the “scaled lipid accumulation score” value is not above 0 under setting [5] and 0.118 under setting [4].

`OCC1OC(n2cnc3c(NC4CCCCC4)ncnc32)C(O)C1O` (stereo unspecified) [N6-Cyclohexyladenosine]: under setting [4], the “scaled lipid accumulation score” value is 0.037. As to `Cc1cccc(CCN2CCC(C(=O)c3ccc(NS(C)(=O)=O)cc3)CC2)n1` [E-4031 dihydrochloride], the “scaled lipid accumulation score” value under setting [4] is not above 0. Consider `Cc1cccc(CCN2CCC(C(=O)c3ccc(NS(C)(=O)=O)cc3)CC2)n1`, for which the “scaled lipid accumulation score” value (library stock concentration: 9.9 mM) was 0.011. Consider `Fc1ccc(Cl)cc1-c1nc(Nc2ccncc2)c2nccnc2n1`, for which the “scaled lipid accumulation score” value under setting [4] is not above -0.001. As for `O=C1c2ccccc2C(=O)C1c1ccccc1` [Phenindione], the “scaled lipid accumulation score” value was not above 0. Further, the “scaled lipid accumulation score” value under setting [5] was not above 0. Further, where the note is “library stock concentration: 9 mM”, the “scaled lipid accumulation score” value was 0.014. Moreover, the “scaled lipid accumulation score” value under setting [4] is not above 0. As for `O=C1C=CC(=O)C2=C1C1c3ccccc3C2c2ccccc21`, the “scaled lipid accumulation score” value under setting [4] was 0.953 (active). In the case of `CCCCCC(O)C=CC1C2CC(CO2)C1CCCCCCC(=O)O` (stereo not drawn) [9,11-methane-epoxy Prostaglandin F1.alpha.], under setting [6], the “scaled lipid accumulation score” value was 0.048. As to `O=C(NC1CCN(CCCCC2(C(=O)NCC(F)(F)F)c3ccccc3-c3ccccc32)CC1)c1ccccc1-c1ccc(C(F)(F)F)cc1` [Lomitapide] [listing 1 of 2 here], the “scaled lipid accumulation score” value under setting [5] is 1.05 (active). Take `O=C(Nc1ccc2c(c1)CCN(Cc1ncn[nH]1)C2)c1ccccc1-c1ccc(C(F)(F)F)cc1`: under setting [4], the “scaled lipid accumulation score” value was not above 0. Still for that read-out and setting: the figure for `O=C(NC1CCN(CCCCC2(C(=O)NCC(F)(F)F)c3ccccc3-c3ccccc32)CC1)c1ccccc1-c1ccc(C(F)(F)F)cc1` [Lomitapide] [listing 2 of 2 here] is not above 0. For `N[C@@H]1CCCN(c2c(/C=C3\SC(=O)NC3=O)cccc2-c2ccccc2)C1`, the “scaled lipid accumulation score” value is not above 0 under setting [1]; not above 0 under setting [2]; 0.016 under setting [3]; 0.072 under setting [5]; 0.072 and 0.486 under setting [4]. In the case of `CC(C)(C)c1cc(O)c(C(C)(C)C)cc1O` [2,5-Ditertbutylhydroquinone], the “scaled lipid accumulation score” value (library stock concentration: 22.5 mM) is 0.463.
